High-throughput results (PubChem)
Sampled rows, rich in hits. Any-hit rate of the full collection: about 4.1%.
IDE act – activators of human insulin-degrading enzyme in cells; AID 493087; HEK cells, FAbeta-B cleavage, fluorescence polarization; 0% vehicle, 100% cell-free pure enzyme wells; 340,000 compounds, 0.073% hits; activation, % at 5.96 µM;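 active means activation above the mean of all tested compounds plus 3 SD, set per screening campaign, cut at about 17% in these data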
ALR H2O2 inh – human ALR oxidase inhibition via reduced H2O2; AID 485317; 290,000 compounds, 3.8% hits; purified ALR, DTT oxidation, H2O2 HRP-luminol luminescence; inhibition, % (no concentration beside the values);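 active means mean replicate inhibition above about 79%, with every replicate also reaching it, limit read from the data; inconclusive means only one of the two criteria met; inactive means mean below limit and not every replicate reaching it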
Target sequence (P55789 whole entry, looked up): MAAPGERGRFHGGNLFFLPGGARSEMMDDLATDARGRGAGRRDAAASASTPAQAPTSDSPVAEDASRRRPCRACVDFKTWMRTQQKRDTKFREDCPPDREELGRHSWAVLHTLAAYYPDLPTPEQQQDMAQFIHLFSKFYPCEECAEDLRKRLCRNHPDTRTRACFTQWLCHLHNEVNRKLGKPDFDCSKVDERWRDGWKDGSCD
IDE inh – cellular human IDE inhibition; P14735; HEK cells, FAbetaB cleavage, fluorescence polarization; inhibition, % at 5.59 µM; 320,000 compounds, 0.41% hits; AID 434962;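 active means percent inhibition above the average of all tested compounds plus 3 SD, set per screening campaign, cut at about 16% in these data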;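 further: IDE supplied by intact live HEK cells; FP after avidin binding of uncleaved biotin substrate so inhibition keeps polarization high; 0% = DMSO wells and 100% = 60 µM reference IDE inhibitor Ii1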
PolyA inhibitor – blocks polyadenylation in yeast reporter cells; activity score, % at 12 µM; S. cerevisiae SKY197-pL101 polyadenylation reporter, beta-gal luminescence; efflux-impaired pdr1/pdr3 knockout yeast; score 100 = 6 SD above DMSO; 300,000 compounds, 0.02% hits; AID 1875;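 active means lowest replicate activity score at least 50, where 100 means six control SD above control mean; inconclusive means lowest score under 50 but half or more replicates reach 50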;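 further: yeast exposed to compound for 9 h at 30 °C; higher score means more reporter readthrough which indicates perturbed polyadenylation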
CaV13 ICDI inh – Disruptors of the CACNA1D IQ motif to Ca2+-dependent inactivation inhibitor domain association, primary screening, Förster resonance energy transfer in intact living … | HEK cells, CFP/YFP FRET ICDI-IQ, plate reader, 10 min; percent FRET-ratio fall versus neutral wells | inhibition, % at 12.3 µM | 340,000 compounds, 0.098% hits | AID 743397;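 active means mean replicate inhibition of at least 30% and at least 1% of replicates passing that level; inconclusive means only one of the two criteria is met; inactive means neither criterion is met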;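 further: 0% = median of the neutral control wells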
M18AAP inhibitor – blocks P. falciparum M18 aspartyl aminopeptidase | recombinant PfM18AAP, H-Glu-NHMec fluorogenic cleavage | AID 1822 | inhibition, % at 7.35 µM | 290,000 compounds, 1.2% hits;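 active means inhibition above the campaign mean inhibition over all tested compounds plus 3 SD, cut at about 28% in these data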;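 further: 0% = plate median of test compound wells and 100% = 2 mM ZnCl2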
* = called active by the depositor; ? = inconclusive; . = not tested or not shown.

SMILES	IDE act	ALR H2O2 inh	IDE inh	PolyA inhibitor	CaV13 ICDI inh	M18AAP inhibitor
Cc1ccccc1-c1nc(CS(=O)CC(=O)NC(C)CCc2ccccc2)c(C)o1 (centres undefined)	0.3	-14.3	0.9	16.0	.	-20.3
COC(=O)[C@@]1(Cc2ccccc2)[C@H]2C(=O)N(C)C(=O)[C@H]2[C@H]2CN(C)C(=NCc3ccccc3)N21	3.0	.	.	.	-4.9	.
COc1ccc(C)cc1NC(=O)Nc1ccccc1	-0.6	6.6	3.6	-10.7	-3.3	5.6
Cc1ccc(Nc2c(-c3cccnc3)nc3ccc(Br)cn23)cc1	-1.3	1.0	-4.2	13.5	-16.1	-11.8
Cc1ccc(-n2c(C)cc(/C=N/Nc3ccc([N+](=O)[O-])cn3)c2C)cc1	-7.5	-0.5	-2.4	3.8	-5.5	-3.8
CC(=O)Nc1ccc(S(=O)(=O)Nc2nc3ccccc3nc2Nc2ccc(N)cc2)cc1	-10.7	99.8*	13.0	-12.6	-5.6	-6.5
CCOC(=O)c1c(C)nc2c(c1-c1ccccc1)C(=O)CCC2	-12.1	-4.0	2.9	-8.1	.	-6.3
COc1cccc(C(=O)Oc2ccc3c(C)cc(=O)oc3c2C(C)=O)c1	-1.3	20.0	-7.3	-6.9	-2.9	2.1
Cc1ccccc1CC1SC(N=C(N)N)=NC1=O (centres undefined)	1.0	-7.2	-5.9	1.5	16.9	4.4
CCCN(CCC)CCNC(=O)CS(=O)Cc1nc(-c2ccc(C)cc2)oc1C (centres undefined)	2.5	98.3*	-1.9	-11.0	-4.9	2.2
N#Cc1cccc(S(=O)(=O)Nc2c(NC3CCCCC3)c3ccccc3oc2=O)c1	7.0	98.1*	5.7	3.7	.	5.8
Cc1cc(=O)[nH]c(N/N=C/c2ccc(N(C)C)cc2)n1	-3.4	98.9*	5.6	24.8	0.5	8.1
O=C(NCc1ccc(Cl)cc1)c1ccc2ccccc2n1	2.0	0.3	-0.3	-4.4	-6.0	0.1
O=C(Nc1ncc([N+](=O)[O-])s1)c1cccc([N+](=O)[O-])c1	3.7	97.9*	3.2	12.7	-20.5	3.0
O=C(O)c1ccc(S(=O)(=O)Nc2ccc(O)c(Sc3nc4ccccc4s3)c2)cc1	4.6	99.7*	-0.7	-3.7	-5.0	19.8
N/C(=N\NS(=O)(=O)c1cc(C(F)(F)F)cc(C(F)(F)F)c1)c1ccccn1	8.2	85.2*	-8.4	3.8	-2.1	-6.6
O=C(CNc1ccccc1)N/N=C/c1c[nH]c2ccccc12	8.4	89.2*	-3.7	-2.4	-5.5	1.0
C/C(=N/NS(C)(=O)=O)c1ccc2ccccc2c1	2.3	.	1.5	-1.6	-5.0	2.2
COc1ccc(-c2nnc(SCC(=O)c3ccc(O)cc3O)o2)cc1	5.4	-7.6	4.6	6.3	-7.4	7.4
Cc1cc(C)nc(NS(=O)(=O)c2ccc(NC(=O)c3cc(=O)c4ccccc4o3)cc2)n1	-0.3	2.0	5.9	-1.3	-6.0	5.5
C=CCn1c(SCC(=O)OC)nc2sc3c(c2c1=O)CCN(C)C3	.	99.0*	2.2	2.0	.	-6.0
O=C(O)c1ccc(N=Nc2c(O)[nH]c3ccc(Br)cc23)cc1	-2.8	.	3.1	-1.5	-18.8	4.1
O=C(CSCc1ccco1)NC1CCCC1	1.0	98.9*	-1.1	17.1	-13.8	-1.9
c1ccc2c(Nc3ccc(N4CCOCC4)cc3)nc(N3CCOCC3)nc2c1	1.7	92.4*	-0.2	-3.5	-19.7	-1.0
CC(=O)Nc1ccc(S(=O)(=O)Nc2ccc(Nc3ccccc3)cc2)cc1	-2.8	98.8*	-1.9	11.4	-1.4	-72.7
SMILES	IDE act	ALR H2O2 inh	IDE inh	PolyA inhibitor	CaV13 ICDI inh	M18AAP inhibitor
O=C(NNc1ccc(O)cc1)c1ccc(Br)cc1	1.6	98.6*	2.1	0.5	-1.3	9.5
CSc1sc(C(=O)NC(=O)NCc2ccncc2)c(C)c1-c1ccon1	-3.5	-18.1	3.0	4.8	-3.9	12.8
CCC(C(=O)OCC(=O)Nc1ccc2[nH]c(=O)[nH]c2c1)c1ccccc1 (centres undefined)	3.4	46.0	2.0	0.4	-5.7	.
Cc1ccc(S(=O)(=O)NCCN=C(CN2CCCC2)NS(=O)(=O)c2ccc(C)cc2)cc1	2.2	-3.0	3.5	.	-5.1	1.1
COCCN1C(=O)CSCC1(C)C(=O)NCc1ccccc1 (centres undefined)	.	.	.	.	-9.8	.
COCC(C)N=Cc1c(O)[nH]c2ccccc12 (centres undefined)	3.8	98.6*	1.2	9.4	-4.3	7.3
CC(C)C(NS(=O)(=O)c1cccs1)C(=O)NCCN1CCN(c2ccccc2)CC1 (centres undefined)	1.1	98.8*	-0.7	4.9	.	6.9
O=c1c(-c2ccc(O)cc2)coc2c(C3O[C@H](CO)[C@@H](O)[C@H](O)[C@H]3O)c(O)ccc12 (some centres undefined)	-0.9	99.0*	1.6	1.1	-20.5	13.2
Cc1ccc(C)c(NCC(=O)c2ccc(Cl)cc2)c1	-2.3	-7.4	-4.0	?	-1.0	28.4*
CCCn1nc(NS(=O)(=O)c2cccc3nonc23)c2cc3ccccc3nc21	2.7	99.0*	4.0	-2.8	-4.4	-0.1
COc1ccc(N(C)C(=O)c2oc(=O)c3ccccc3c2-c2ccccc2)c(OC)c1	0.3	-9.7	-0.7	-19.9	-2.3	0.1
Cc1ccc2c(c1)c1cccc3c1n2CCN3CCC(N)=O	3.4	14.7	-1.3	-15.5	.	8.7
Cc1ccc(Oc2ccc(Cl)cc2NC(=O)c2ccc(F)cc2F)cc1	1.9	-1.7	-4.4	-9.5	-4.8	0.1
CC(=O)NC1C(=O)N(CCN2CCOCC2)c2ccc(Br)cc21 (centres undefined)	-0.1	.	2.1	-3.0	-16.6	30.2*
Cc1cccc(C(O)c2ncc(-c3ccccc3F)[nH]2)c1C (centres undefined)	.	.	.	.	-13.3	.
Cc1cc(=O)[nH]c(Nc2ccc(Cl)cc2)n1	-8.4	.	4.1	-3.4	-7.0	-0.1
COC(=O)C1=C(C)N(Cc2ccccc2)C(=NCc2ccccc2)N[C@H]1c1cccc(C(F)(F)F)c1	21.9*	-12.3	6.4	.	.	.
CCCOC(=O)c1ccc(Oc2c(-c3ccc(OCC)cc3O)n[nH]c2C)cc1	1.2	0.8	-5.2	8.4	-11.4	-0.2
C=CCN1C(=O)/C(=C\c2cccc(OC(=O)c3ccco3)c2)SC1=S	0.7	-4.5	4.5	-21.7	-2.6	9.4
CC(C)(c1ccc(O)cc1)c1ccc(O)cc1	6.5	91.3*	2.4	4.9	-17.0	-4.8
Cc1cccc(-c2nc(Nc3ccc(N4CCOCC4)cc3)c3ccccc3n2)c1	3.5	.	-1.4	-4.3	-18.9	4.3
CC(=O)/C(=N\Nc1ccccc1)Sc1nnc(-c2ccccc2)n1-c1ccccc1	2.0	2.4	2.8	-5.4	-1.2	-0.6
c1ccc(-c2cnnc(N3CCCCC3)n2)cc1	-2.7	-2.3	-1.9	-2.6	-6.8	7.8
